The whole screen tested about 1,500 compounds, of which about 890 (59%) were called active.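 Rule for the calls: active = inhibition of the choline-evoked signal at any tested dose together with a fitted dose-response curve; inactive = no inhibition at any dose or no curve.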 The set was probably picked from earlier hits. The list is a sample of the results. Results with a measured potency or affinity are listed apart.
Target: High affinity choline transporter 1 (Homo sapiens) (UniProt Q9GZV3)
Assay: human choline transporter blockers, potency – cell-based, 5-point CRC, membrane potential dye, dose response (AID 504840)
Details: HEK293-CHT, choline-induced depolarization, CHT with LV-to-AA double alanine mutation; series mostly up to 37 µM

Sequence of High affinity choline transporter 1 (Homo sapiens) (Q9GZV3 whole entry, looked up): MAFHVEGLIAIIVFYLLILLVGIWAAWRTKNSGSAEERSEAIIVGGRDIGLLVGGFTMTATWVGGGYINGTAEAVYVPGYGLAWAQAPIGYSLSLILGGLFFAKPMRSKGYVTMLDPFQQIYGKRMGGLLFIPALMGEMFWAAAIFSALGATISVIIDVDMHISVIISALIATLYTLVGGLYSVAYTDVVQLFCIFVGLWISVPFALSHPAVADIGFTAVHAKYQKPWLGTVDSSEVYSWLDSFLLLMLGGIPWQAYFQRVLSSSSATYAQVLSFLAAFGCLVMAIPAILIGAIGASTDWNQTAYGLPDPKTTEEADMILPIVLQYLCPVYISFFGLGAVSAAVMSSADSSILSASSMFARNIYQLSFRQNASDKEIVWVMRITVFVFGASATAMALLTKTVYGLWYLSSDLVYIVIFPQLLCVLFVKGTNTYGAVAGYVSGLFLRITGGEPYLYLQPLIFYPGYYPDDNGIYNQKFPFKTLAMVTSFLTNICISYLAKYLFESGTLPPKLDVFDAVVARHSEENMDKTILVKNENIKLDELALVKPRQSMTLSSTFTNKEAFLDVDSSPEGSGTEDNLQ

outcome, inactive:
Cc1cc(O)ccc1C1(c2ccc(O)cc2C)OC(=O)c2ccccc21, CCCCCCCCC[n+]1cccc2c3ccccc3ccc21, Cn1ncc2c(N3CCC(Cc4ccccc4)CC3)ncnc21, Cc1c(C)n(CCc2ccccc2)c2ncnc(NN)c12, O=C(NC1CC1)C1=C[C@H](c2ccc(Br)cc2)C[C@H](OCc2ccc(CO)cc2)O1, Cn1nc(C(F)(F)F)c(-c2ccccc2)c1NC(=O)c1ccco1, O=C(Nc1ccccc1Cl)C1CCCN(c2ncnc3c2nc2n3CCCCC2)C1 (stereo not given), O=C(Nc1ccc(Cl)cn1)C1CCCN(c2ncnc3c2nc2n3CCCCC2)C1 (stereo not given), O=C(N/N=C/c1cccc(Oc2ccccc2)c1)c1cccc(O)c1, O=c1cc(CSc2nc3cc(Cl)ccc3o2)nc2sccn12, O=c1cc(CN2CCN(c3ccccc3O)CC2)nc2sccn12, O=C(Cn1nc(C(F)(F)F)c2c1CCCC2)NC1CCCC1, O=C(Cn1nc(C(F)(F)F)cc1C1CC1)NCc1ccccc1F, Clc1cccc(CNCCNCc2cccc(Cl)c2)c1, O=C(CSc1nnc(Cc2ccsc2)o1)c1ccccc1, CC(C)(C)OC(=O)NCCc1nnc(SCc2ccc(Cl)cc2)o1, CCOC(=O)c1[nH]c(C=O)c(C(=O)OCC)c1C, O=C(CSc1nccn1-c1ccc(F)cc1)NCc1ccc(F)cc1, C=CCn1c(CSc2nc3ccccc3s2)nnc1SCC(=O)NCc1ccccc1, Cc1nc2cc(C(=O)N3c4ccccc4CC3C)ccc2s1 (stereo not given), CCN1CCN(C(=O)CCc2nc3ccccc3n2-c2ccccc2)CC1, COc1ccc(-c2cc(C(=O)NCCCN3CCOCC3)c3cc(C(C)C)ccc3n2)cc1, CC(=O)c1cccc(OCC(=O)c2cc(C)n(-c3cc(C)on3)c2C)c1, N#C/C(=C\c1ccc(O)c(Br)c1)C(=O)NCc1ccccc1, COc1ccccc1NS(=O)(=O)c1ccc(O)c(C(=O)OCC(=O)c2ccc(Cl)cc2Cl)c1, Cc1c(Cl)cccc1NCC(=O)NN=C1CCCC1, Cc1nc(SC2CC(=O)N(c3cc(Cl)cc(Cl)c3)C2=O)nc2c1CCCC2 (stereo not given), COc1ccc(OC)c(Cc2nnc(CCC(=O)N3CCN(C4CCCC4)CC3)o2)c1, CC(C)(C)c1cc(C(=O)N/N=C/c2ccc(F)cc2)n(-c2ccccc2)n1, Cc1cc(/C=N/NC(=O)C(=O)NCc2ccccn2)c(C)n1-c1ccccc1, Cc1ccc(S(=O)(=O)N/N=C/c2cc(Br)ccc2O)cc1, CCOC(=O)c1cc2c(s1)-c1c(C)cccc1OC2, Cc1ccccc1NC(=S)NNC(=O)c1ccncc1, COc1ccc(C(=O)NC(=S)NNC(=O)c2ccc(C)cc2)cc1, Cc1ccc(C)c(NC(=O)c2cccc(Oc3ccc([N+](=O)[O-])cc3Cl)c2)c1, O=C(Nc1ccc(F)cc1)N1CCN(CCc2ccccc2)CC1, C#CC[N+]1(CC#Cc2ccc(C)cc2)CCCCC1, Cc1ccc(C#CC[N+]2(C)CCCCC2)cc1, Cc1cn([C@H](C(=O)NCCCCCCCCCCC(=O)N2CCN(C(=O)OC(C)(C)C)CC2)[C@@H](C)O)nn1, CN(/N=C/c1cc(Cl)cc(Cl)c1O)C(=S)NC(C)(C)C, O=C(CNC(=O)c1ccc(Cl)cc1Cl)OCC(=O)c1ccc2c(c1)OCCO2, COc1cc(CCCN2C(=O)C(=O)NC[C@H]2Cc2cccc3ccccc23)cc(OC)c1OC, CC(NC(=O)Cc1ccc(S(=O)(=O)N2CCOCC2)s1)c1ccc(Cl)c(Cl)c1 (stereo not given), CCOC(=O)c1ccc(NC(=O)c2ccc(C)c(S(=O)(=O)N3CCOCC3)c2)cc1, O=S(=O)(Nc1nc2ccccc2s1)c1ccc(Cl)s1, Cc1ccc(F)cc1NC(=O)c1ccc(NS(=O)(=O)c2ccc(Br)s2)cc1, O=C(Nc1ccccc1)c1nnn(Cc2ccccc2)c1NC(=O)C(F)(F)F, O=C(O)CSc1cc(C(=O)c2ccccc2O)cn2c(=O)c3c(-c4ccccc4)csc3nc12, Cc1ccc(-c2csc3nc(SCC(=O)Nc4ccc(Cl)c(C(=O)O)c4)[nH]c(=O)c23)cc1, CCCc1cc(NCCN(C)C)n2c(nc3ccccc32)c1C#N, O=S(=O)(Nc1nc2ccccc2nc1NCC1CCCO1)c1cc(Cl)ccc1Cl (stereo not given), NC(=O)c1c(NC(=O)CN2C(=O)NC(Cc3ccccc3)C2=O)sc2c1CCC2 (stereo not given), O=C(Nc1sc2c(c1C(=O)O)CCCC2)c1ccc(Cl)cc1, O=C(NC1CCCC1)C(c1cccnc1)N(CCc1ccccc1)C(=O)c1ccco1 (stereo not given), CC1CCC(NC(=O)Cn2c3c(c(-c4ccccc4Cl)cc2=O)CCC3)CC1 (stereo not given), CC1CCC(NC(=O)c2ccc(NC3=NC4CS(=O)(=O)CC4S3)cc2)CC1 (stereo not given), NC(N)=Nc1nc(CCN2C(=O)c3ccccc3C2=O)cs1, CCN(CC)S(=O)(=O)c1cc(C(=O)N2CCc3ccccc32)ccc1Cl, CC(C)n1c(O)c(N=NC(=O)CNC(=O)Cc2ccc(Cl)cc2)c2ccccc21, CCCCn1nc2cc(C(=O)NC3CCc4ccccc43)ccc2c1OCC (stereo not given), O=C(Nc1ccc(S(=O)(=O)Nc2nccs2)cc1)c1c(F)c(F)c(F)c(F)c1F, Cc1ccc(NC(=O)CN(C)C(=O)COC(=O)CNS(=O)(=O)c2ccc(Br)cc2Cl)cc1, CC(Oc1ccc(Cl)cc1Cl)C(=O)Nc1ccc(S(=O)(=O)Nc2cnc3ccccc3n2)cc1 (stereo not given), O=C1C[C@H]2[C@H](CO)[C@@H](OC(=O)c3ccc(-c4ccccc4)cc3)C[C@H]2O1, CCC(Oc1ccccc1C)C(=O)Nc1ccc(S(=O)(=O)Nc2cc(C)on2)cc1 (stereo not given), CC1(C)C(C=C(Cl)Cl)C1C(=O)Nc1ccc(S(=O)(=O)Nc2ncccn2)cc1 (stereo not given), O=C(Nc1ccc(S(=O)(=O)Nc2cnc3ccccc3n2)cc1)c1ccc(Cl)c([N+](=O)[O-])c1, COC(=O)C1=C(N)Oc2cc(C)n(CCc3ccccc3)c(=O)c2C1c1cccnc1 (stereo not given), CC(OC(=O)c1cc2sccc2n1C)C(=O)NC(C)(C)C (stereo not given), COc1ccc(N2CCN(CC(=O)Nc3c(C)cc(C)cc3C)CC2)cc1, CN(C)c1ccc(Nc2c3c4c(cccc4n(C)c2=O)C(=O)c2ccccc2-3)cc1, O=C(CC(=O)c1c(F)cccc1Cl)c1ccccc1O, CC(=O)c1cc2c(cc1NC(=O)CCNC(=O)c1ccccc1Cl)OCO2, CCCCNS(=O)(=O)c1ccc(NC(=O)Cc2ccccc2[N+](=O)[O-])cc1, CCCCOC(=O)c1ccc(NC(=O)c2cc(Cl)c(Cl)cc2C(=O)O)cc1, Cc1ccc2[nH]c3c(c2c1)CN(C(=O)CN1CCN(Cc2ccc4c(c2)OCO4)CC1)CC3, CCOc1[nH]c(/N=C/c2ccco2)c(C#N)c1C#N, CC(C)(C)C(=O)N1CCN(c2ccc(NC(=O)c3ccc4c(c3)OCCO4)cc2)CC1, COc1ccc(C(=O)NC(=S)NNC(=O)CCc2ccccc2)cc1, Cc1ccc(CNC(=O)N[C@@H](Cc2ccccc2)C(=O)O)cc1, COC(=O)CCCCCN1C(=O)NC(C2CC2)C(C(=O)OCc2ccccc2)=C1C (stereo not given), CC1=C(C(=O)OC(C)C)C(c2ccc(Br)s2)NC(=O)N1C (stereo not given), CCOC(=O)c1cnc2c(Cl)cc(Cl)cc2c1NCCOCCO, O=C(CS(=O)(=O)Nc1ccc(F)cc1Cl)Nc1ccc(F)cc1Cl, CC(C(=O)NC1CCS(=O)(=O)C1)N1C(=O)/C(=C/c2ccc(Cl)cc2)SC1=S (stereo not given), Cc1ccc(S(=O)(=O)NCCC(=O)NC(C)CCc2ccccc2)cc1 (stereo not given), Cc1n[nH]c(=O)c2c(NC(=O)CSc3nc4ccccc4c(=O)n3C(C)C)oc(C)c12, CC(C)n1c(=S)[nH]c2cc(Cl)ccc21, CCn1cc(C(=O)N(CCC(C)C)c2c(N)n(Cc3ccccc3)c(=O)[nH]c2=O)c(=O)c2ccc(C)nc21, Fc1ccc(-c2nc3c(-c4ccc(F)cc4)cnn3cc2CCN2CCOCC2)cc1, CN1CCN(c2ccc(NC(=O)c3ccc(Cl)cc3Cl)cc2)CC1, CSC1=C(C#N)C(c2ccncc2)C(C(=O)Nc2ccccc2)=C(C)N1 (stereo not given), CCN(CCNC(=O)CN1CCN(Cc2ccc(Cl)cc2)C1=O)c1ccccc1, Cc1ccccc1Nc1c(-c2ccncc2)nc2ccc(Br)cn12, Cc1ccc(NC(=S)Nc2ccc(F)cc2)cc1C, Cc1ccc(NC(=S)Nc2cccc3cnccc23)cc1C, COc1ccc([N+](=O)[O-])c(S(=O)(=O)c2ccccc2)n1, COc1ccc(OCc2cccc(C(=O)Nn3cc([N+](=O)[O-])cn3)c2)cc1, Cc1cc2c(ncn2Cc2ccccc2)c([N+](=O)[O-])c1C, CC(C)c1cc(C(=O)NNC(=S)NC2CCCCC2)cs1, CCN(CC)S(=O)(=O)c1ccc(/C=C/C(=O)NC2CCCCC2)cc1, O=C(CCc1ccc(S(=O)(=O)N2CCOCC2)cc1)N1CCc2ccccc2C1, COc1ccc(S(=O)(=O)N2CCC(C(=O)N3CCc4ccccc4C3)CC2)cc1, CNCC(O)c1ccc(O)c(O)c1 (stereo not given), C#CC[N+](CC)(CC)CC#Cc1ccccc1

Source: PubChem BioAssay AID504840 (Johns Hopkins Ion Channel Center, 2011)
